This note sets out measurements from PubChem BioAssay (NCI).

Values joined by “and” are separate entries in the source; they are usually repeats but may differ in a detail not shown here. Equal entries are not always repeated. About 83,000 compounds went through this panel and 20% of them were active in at least one assay; those are over-represented in the sample as a whole.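 Plates (96-well) were seeded with cells, treated with compound at one concentration, and incubated for 48 hours before percent growth was determined.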 Active and inactive are the calls of the source. Rule for the calls: active = growth percent below 10; inactive = the rest.

Holding throughout (experiment): NCI-60 one-dose screen, 48 h (100 = growth as untreated, 0 = no growth, -100 = all killed)
One assay relates to NCI-H226 lung. The note with it: 10 µM.
The next assay relates to NCI-H322M lung. The note with it: 10 µM.
The next assay has as its system HOP-62 NSCLC. The conditions noted are these: 10 µM.
The subject of a further assay is NCI-H460 lung. The note with it: 10 µM.
In another assay the test system is A549/ATCC NSCLC. The note with it: 10 µM.
In a further assay the test system is 786-0 renal. The note with it: 10 µM.
For the next assay, the system named is COLO 205 colon. The conditions noted are these: 10 µM.
For another assay, the system named is DU-145 prostate. The note with it: 10 µM.
The subject of another assay is SF-268 CNS. The note with it: 10 µM.
A further assay relates to SF-295 CNS. The note with it: 10 µM.
In another assay the test system is SF-539 CNS. The conditions noted are these: 10 µM.
Another assay relates to HCT-15 colon. The note with it: 10 µM.
The subject of another assay is HT29 colon. The note with it: 10 µM.
In another assay the test system is SNB-75 CNS. The note with it: 10 µM.
A further assay concerns SNB-19 CNS. The note with it: 10 µM.
The subject of the next assay is PC-3 prostate. The note with it: 10 µM.
In another assay the test system is EKVX NSCLC. The note with it: 10 µM.
The subject of another assay is UO-31 renal. The note with it: 10 µM.
The next assay concerns ACHN renal. The note with it: 10 µM.
The next assay deals with HL-60(TB) leukemia. The conditions noted are these: 10 µM unless noted.

As for `NC1CCc2cc(O)c(O)cc2C1` (stereo not given), the growth was 90.7% (inactive) in the assay with NCI-H226 lung; 98.6% (inactive) in the assay with NCI-H322M lung; 100% (inactive) in the assay on HOP-62 NSCLC; 87% (inactive) in the assay with NCI-H460 lung; 82.3% (inactive) in the assay on A549/ATCC NSCLC; 84.7% (inactive) with 786-0 renal. In addition, the growth was 80.7% (inactive) with COLO 205 colon; 94.3% (inactive) in the assay with DU-145 prostate; 104% (inactive) with SF-268 CNS; 95% (inactive) in the assay on SF-295 CNS; 94.8% (inactive) in the assay with SF-539 CNS; 41.8% (inactive) in the assay with HCT-15 colon. Besides, the growth with HT29 colon is 39.7% (inactive); in the assay on SNB-75 CNS, 82.6% (inactive); in the assay with SNB-19 CNS, 98% (inactive); with PC-3 prostate, 76.1% (inactive); with EKVX NSCLC, 93.9% (inactive); in the assay on UO-31 renal, 85.1% (inactive). Also, the growth with ACHN renal is 96.9% (inactive); in the assay with HL-60(TB) leukemia, 32.9% (inactive).

Turning to `CC1=C2C(=C[C@@](C)(COC(=O)c3ccc(S(=O)(=O)F)cc3)[C@@H]2OC(=O)c2ccc(S(=O)(=O)F)cc2)C(=O)[C@](C)(O)C12CC2`, the growth was -6.08% (active) in the assay on NCI-H226 lung; 9.18% (active) in the assay on NCI-H322M lung; -20.3% (active) in the assay with HOP-62 NSCLC; 0.279% (active) in the assay on NCI-H460 lung; 2.93% (active) in the assay on A549/ATCC NSCLC; -44.2% (active) in the assay on 786-0 renal. Also, the growth was -78.1% (active) in the assay on COLO 205 colon; 5.79% (active) in the assay with DU-145 prostate; 2.06% (active) in the assay on SF-268 CNS; 1.3% (active) with SF-295 CNS; -4.86% (active) in the assay on SF-539 CNS; 0.515% (active) with HCT-15 colon. Besides, the growth in the assay on HT29 colon was 2.13% (active); in the assay with SNB-75 CNS, -8.24% (active); in the assay with SNB-19 CNS it was 21.5% (inactive); in the assay with PC-3 prostate, 16.2% (inactive); with EKVX NSCLC it was 23.6% (inactive); in the assay with UO-31 renal, -13.7% (active). For the same molecule, the growth is -15.8% (active) with ACHN renal and 8.8% (active) with HL-60(TB) leukemia.

Take `CC1=C2C(=C[C@@](C)(C=O)[C@@H]2O)C(=O)[C@](C)(O)C12CC2`: the growth in the assay on NCI-H226 lung was 46.1% (inactive); in the assay with NCI-H322M lung, 26.5% (inactive); in the assay with HOP-62 NSCLC, 8.06% (active); in the assay on NCI-H460 lung it was 5.09% (active); in the assay on A549/ATCC NSCLC it was 8.13% (active); in the assay on 786-0 renal, 5.21% (active). For the same molecule, the growth is -28.2% (active) in the assay on COLO 205 colon; 9.15% (active) in the assay on DU-145 prostate; 12.2% (inactive) in the assay on SF-268 CNS; 3.31% (active) in the assay with SF-295 CNS; -10.7% (active) in the assay with SF-539 CNS; 6.02% (active) in the assay with HCT-15 colon. The growth is 4.21% (active) in the assay with HT29 colon; -3.53% (active) with SNB-75 CNS; 20.7% (inactive) in the assay on SNB-19 CNS; 6.53% (active) in the assay with PC-3 prostate; 15% (inactive) in the assay on EKVX NSCLC; -13.3% (active) in the assay with UO-31 renal. For the same molecule, the growth with ACHN renal is -18.5% (active); with HL-60(TB) leukemia, -12% (active).

Consider `CC1=C(CN(O)C(N)=O)C2=C(C)C3(CC3)[C@@](C)(O)C(=O)C2=C1`, for which the growth with NCI-H226 lung was -46.8% (active); with NCI-H322M lung, 5.16% (active); with HOP-62 NSCLC, -9% (active); in the assay on NCI-H460 lung, -11.2% (active); in the assay with A549/ATCC NSCLC, -8.35% (active); with 786-0 renal, -5.47% (active). For the same molecule, the growth with COLO 205 colon was -35.9% (active); in the assay on DU-145 prostate it was -2.79% (active); in the assay with SF-268 CNS, -14.7% (active); in the assay with SF-295 CNS, -11.4% (active); in the assay with SF-539 CNS it was -46.1% (active); in the assay with HCT-15 colon, 0.564% (active). Further, the growth in the assay with HT29 colon was 0.349% (active); in the assay on SNB-75 CNS, -52.8% (active); with SNB-19 CNS, 16.2% (inactive); in the assay with PC-3 prostate, 2.36% (active); in the assay with EKVX NSCLC it was -24.1% (active); with UO-31 renal, -31.8% (active). Further, the growth is -14.4% (active) in the assay with ACHN renal and -28.2% (active) in the assay with HL-60(TB) leukemia.

Take `COC1[C@@H]2C[C@H]3C(C)(C)O[C@@](C/C=C(/C)C(=O)O)(C2=O)[C@]32Oc3c(CC=C(C)C)c4c(c(O)c3C(=O)[C@H]12)C=CC(C)(C)O4` (stereo not given in full): the growth with NCI-H226 lung is 23% (inactive); in the assay with NCI-H322M lung it was -67% (active); with HOP-62 NSCLC, -24.8% (active); in the assay on NCI-H460 lung, -55.6% (active); in the assay with A549/ATCC NSCLC, -20.3% (active); in the assay on 786-0 renal, -50.8% (active). For the same molecule, the growth in the assay with COLO 205 colon is -72.1% (active); with DU-145 prostate, -97.2% (active); in the assay on SF-268 CNS, -45.5% (active); with SF-295 CNS, -55.2% (active); in the assay on SF-539 CNS, -23% (active); in the assay on HCT-15 colon it was -43.1% (active). Further, the growth in the assay on HT29 colon is -33.3% (active); with SNB-75 CNS it was -24.3% (active); with SNB-19 CNS it was -69.5% (active); with PC-3 prostate it was -18.4% (active); in the assay with EKVX NSCLC, -46.5% (active); in the assay with UO-31 renal, -69.6% (active). Moreover, the growth in the assay with ACHN renal was -71% (active); in the assay on HL-60(TB) leukemia, -29.8% (active).

Take `C/C=C/CC(C)C(O)[C@H](NC(=O)[C@@H]1CCCN1C(=O)C(C)(C)NC(=O)CCCCCCCCC)C(=O)N[C@@](C)(CC)C(=O)N[C@@H](CCC(N)=O)C(=O)N[C@H](CCC(N)=O)C(=O)NC(C)(C)C(=O)N[C@@](C)(CC)C(=O)N[C@@H](CCC(N)=O)C(=O)N[C@H](CC(C)C)C(=O)N[C@H](CO)CC(C)C` (stereo not given in full): the growth with NCI-H226 lung was 99.5% (inactive) and -21.5% (active); with NCI-H322M lung, 105% (inactive) and -23.7% (active); in the assay with HOP-62 NSCLC, 104% (inactive) and -67.3% (active); in the assay with NCI-H460 lung, 106% (inactive) and -77.3% (active); in the assay on A549/ATCC NSCLC, 103% (inactive) and 26.2% (inactive); in the assay with 786-0 renal, 108% (inactive) and -81.9% (active). Also, the growth in the assay on COLO 205 colon was 104% (inactive) and -60.2% (active); in the assay with DU-145 prostate, 103% (inactive) and -72.3% (active); in the assay with SF-268 CNS, 104% (inactive) and -52.9% (active); with SF-295 CNS, 104% (inactive) and -83.9% (active); with SF-539 CNS, 100% (inactive) and -100% (active); in the assay on HCT-15 colon, 101% (inactive) and 20.9% (inactive). Besides, the growth with HT29 colon is 116% (inactive) and 29.2% (inactive); in the assay on SNB-75 CNS, 96.1% (inactive) and -85.9% (active); in the assay on SNB-19 CNS it was 101% (inactive) and -98% (active); in the assay with PC-3 prostate it was 97.3% (inactive) and -48.8% (active); in the assay with EKVX NSCLC it was 106% (inactive) and -68.1% (active); in the assay on UO-31 renal, 85.2% (inactive) and -84.9% (active). Further, the growth was 103% (inactive) and -7.13% (active) in the assay with ACHN renal; 100% (inactive) and -46.1% (active) with HL-60(TB) leukemia.

Regarding `CCC(C)[C@H]1C(=O)O[C@H](C(C)C)C(=O)N(C)[C@@H](C(C)C)C(=O)O[C@H](C(C)C)C(=O)N(C)[C@@H](C(C)C)C(=O)O[C@H](C(C)C)C(=O)N1C` (stereo not given in full), the growth was 21.2% (inactive) in the assay with NCI-H226 lung; 14.3% (inactive) in the assay with NCI-H322M lung; 15% (inactive) in the assay with HOP-62 NSCLC; 7.94% (active) with NCI-H460 lung; 14.5% (inactive) in the assay with A549/ATCC NSCLC; 20.9% (inactive) with 786-0 renal. The growth in the assay with COLO 205 colon was -74.7% (active); in the assay on DU-145 prostate, 26.9% (inactive); in the assay on SF-268 CNS it was 21.9% (inactive); in the assay with SF-295 CNS, 9.15% (active); in the assay with SF-539 CNS, 19.1% (inactive); in the assay with HCT-15 colon it was 14.6% (inactive). Besides, the growth was 9.91% (active) in the assay with HT29 colon; 2.63% (active) with SNB-75 CNS; 21.6% (inactive) in the assay on SNB-19 CNS; 12.2% (inactive) in the assay on PC-3 prostate; 24% (inactive) with EKVX NSCLC; -10.8% (active) in the assay on UO-31 renal. Moreover, the growth was 9.28% (active) with ACHN renal and -48.8% (active) in the assay with HL-60(TB) leukemia.
